These results are taken from PubChem BioAssay AID652154 (Broad Institute, 2013).

A word on the inhibition: it is the relative decrease from the control value, in per cent.

Hit rate of the full screen: of about 360,000 compounds, about 4,200 (1.2%) were called active. The sample holds actives, similar compounds and a random draw of the others, so the mix is not that of the screen.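 The calls were made as follows: active = mean replicate inhibition at least 60% with every replicate also reaching 60%; inconclusive = only one of the two criteria is met; inactive = mean below 60% and not all replicates reaching 60%.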

The nature of this assay: inhibitors of PAX8-driven TPO luciferase reporter, primary screen, RMG-I cells, single concentration (AID 652154).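 Also: luciferase light reporting Pax8 driven TPO promoter activity; plate controls were median of neutral control wells for no effect and mitoxantrone controls for full effect.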 Particulars: SteadyGlo, 24 h, at 12.6 µM, active compounds read high. For orientation: In a reporter assay the amount or activity of a reporter protein is the signal.
Consider `O=C(O)c1cc(S(=O)(=O)N(Cc2ccccc2)c2cccc(C(F)(F)F)c2)ccc1Cl`, for which the inhibition was -20% (inactive).
For the molecule `Cc1ccc(C)c(N2CCN(C(=O)CCCn3c(=O)c4cccn4c4cccnc43)CC2)c1`, the inhibition is 13.6% (inactive).
Consider `C[C@@H]1CN([C@H](C)CO)C(=O)Cc2cc(NC(=O)Nc3ccccc3)ccc2O[C@H]1CN(C)Cc1ccc(Cl)c(Cl)c1`, for which the inhibition is 8.31% (inactive).
Turning to `CCCNC(=O)N[C@@H]1CC[C@@H](CCn2cc(C3CC3)nn2)O[C@@H]1CO`, the inhibition was 3.4% (inactive).
`O=C(C[C@H]1CC[C@@H]2[C@H](COC[C@H](O)CN2C(=O)c2ccc3c(c2)OCO3)O1)NC1CCC1`: the inhibition was -16.6% (inactive).
For `COc1ccc(C#Cc2ccc([C@H]3[C@@H](CO)N4CCCCN(C(=O)Nc5ccccc5)C[C@H]34)cc2)cc1`, the inhibition was 85.6% (active).
With `CCCc1cn(CC[C@H]2CC[C@@H](NS(=O)(=O)c3ccccc3Cl)[C@@H](CO)O2)nn1` the figure was -2.22% (inactive); with `O=C(C[C@H]1CC[C@@H]2[C@H](COC[C@@H](O)CN2C(=O)Nc2ccc(C(F)(F)F)cc2)O1)NCCc1ccncc1`, -6.11% (inactive).
Regarding `COc1ccc(-c2ccc(C3[C@@H]4CN(S(=O)(=O)c5cn(C)cn5)C[C@H]3N4)cc2)cc1` (stereo partly specified), the inhibition is -15.4% (inactive).
`C[C@H](CO)N1C[C@H](C)[C@H](CN(C)C(=O)Nc2ccc3c(c2)OCO3)Oc2cc(C#Cc3ccncc3)ccc2S1(=O)=O`: the inhibition is 72.2% (active).
With `Fc1ccc(/C=N/n2c(COc3ccccc3)n[nH]c2=S)cc1`, the inhibition was -9.55% (inactive).
On to `C[C@@H]1CCCCO[C@H](CN(C)Cc2ccccc2)[C@H](C)CN([C@@H](C)CO)C(=O)c2cc(NC(=O)Nc3cccc4ccccc34)ccc2O1`, for which the inhibition was 21% (inactive).
Regarding `CO[C@@H]1CC[C@H]2CCN(C)C(=O)C[C@@H](c3ccccc3)CN(C)C(=O)c3cc(C#N)ccc3OC[C@@H]1O2`, the inhibition is 5.74% (inactive).
With `CN(C[C@@H]1[C@H](c2ccccc2)[C@@H](CO)N1Cc1ccccn1)S(C)(=O)=O`, the inhibition was -9.74% (inactive).
For `O=C(NCc1ccccc1Cl)[C@H]1[C@H](CO)[C@H]2Cn3c(cccc3=O)[C@H]2N1C(=O)C1CCC1`, the inhibition is -12.8% (inactive).
For the molecule `CNC[C@H]1Oc2ccc(NC(=O)Nc3ccc4c(c3)OCO4)cc2CC(=O)N([C@H](C)CO)C[C@H]1C`, the inhibition was 2.09% (inactive).
With `C[C@H](CO)N1C[C@H](C)[C@@H](CN(C)S(=O)(=O)c2ccc([N+](=O)[O-])cc2)OCc2ccccc2-c2c(n(C)c3ccccc23)C1=O`, the inhibition was 16.1% (inactive).
For the molecule `O=C(c1ccccc1)N1C[C@@H]2[C@H](c3ccccc31)[C@@H](CO)N2Cc1cc(F)ccc1F`, the inhibition is 28% (inactive).
Under `C[C@@H]1CN([C@@H](C)CO)S(=O)(=O)c2ccc(/C=C/c3ccccc3)cc2O[C@H]1CN(C)Cc1ccccc1` stands 11.4% (inactive); under `Cc1ccc(S(=O)(=O)Nc2ccc3c(c2)C(=O)N([C@@H](C)CO)C[C@@H](C)[C@H](CN(C)CC2CC2)O3)cc1`, -3.68% (inactive); under `C[C@H]1CCCCO[C@@H](CN(C)Cc2ccc(C(F)(F)F)cc2)[C@@H](C)CN([C@@H](C)CO)C(=O)c2cc(NC(=O)Nc3ccccc3)ccc2O1`, 67.9% (active).
Turning to `C[C@H]1CCCCO[C@@H](CN(C)Cc2ccccc2)[C@@H](C)CN([C@@H](C)CO)C(=O)c2cc(NC(=O)Cc3ccccc3)ccc2O1`, the inhibition was -9.52% (inactive).
For the molecule `NS(=O)(=O)c1ccc(CCNC(=O)CN2C(=O)c3ccccc3S2(=O)=O)cc1`, the inhibition is 0.854% (inactive).
Take `Cc1noc(C)c1NC(=O)Nc1ccc2c(c1)C(=O)N([C@@H](C)CO)C[C@@H](C)[C@H](CN(C)C(=O)Nc1ccc(C(F)(F)F)cc1)OCCCC[C@@H](C)O2`: the inhibition is -4.84% (inactive).
Take `C[C@H]1CN([C@@H](C)CO)S(=O)(=O)c2ccc(C3=CCCC3)cc2O[C@H]1CN(C)C(=O)Nc1ccc2c(c1)OCO2`: the inhibition was 19.4% (inactive).
Consider `N#Cc1c(NC(=O)CCCl)sc2c1CCCCC2`, for which the inhibition was 60.9% (active).
Regarding `O=C(C[C@H]1CC[C@H]2[C@@H](COC[C@@H](O)CN2Cc2cccc(C(F)(F)F)c2)O1)NCc1ccncc1`, the inhibition is -1.84% (inactive).
In the case of `C[C@@H]1CN([C@H](C)CO)C(=O)CCCn2cc(nn2)CO[C@@H]1CN(C)C(=O)Nc1ccc2c(c1)OCO2`, the inhibition was -4.65% (inactive).
As to `O=C([C@H]1[C@H](CO)[C@H]2Cn3c(ccc(C4=CCCC4)c3=O)[C@@H]1N2C(=O)c1ccncc1)N1CCCCC1`, the inhibition was 0.28% (inactive).
In the case of `CCCCCCCCN1C(=O)[C@@H](CC(=O)NCc2ccccc2)C[C@@]2(C(=O)OC)C1=C[C@H](C(C)(C)C)O[C@@H]2C`, the inhibition was 19.6% (inactive).
For the molecule `CO[C@H]1CN(C)C(=O)c2ccc(NC(=O)CC(F)(F)F)cc2OC[C@@H](C)N(C(=O)c2ccccc2F)C[C@@H]1C`, the inhibition is -20.3% (inactive).
`C=CCC[C@@H](Cc1ccc(F)cc1)C(=O)OC[C@H](Cc1c[nH]c2ccccc12)NC(=O)[C@@H](CC=C)CC(=O)N(CCO)Cc1ccccc1`: the inhibition was 75.3% (active).
As to `C[C@H](CO)N1C[C@H](C)[C@H](CN(C)C(=O)NC2CCCCC2)OCCCC[C@H](C)Oc2ccc(NC(=O)Nc3ccc4c(c3)OCO4)cc2C1=O`, the inhibition is 29.3% (inactive).
Consider `Cc1cc(OC(=O)NCCc2ccc(F)cc2)ccc1F`, for which the inhibition is -1.24% (inactive).
Take `Cc1ccc(S(=O)(=O)Nc2ccc3c(c2)C(=O)N([C@@H](C)CO)C[C@@H](C)[C@H](CN(C)C(=O)Nc2cccc4ccccc24)OCCCC[C@H](C)O3)cc1`: the inhibition is 22.8% (inactive).
As for `C[C@@H]1CCCCO[C@@H](CN(C)Cc2ccncc2)[C@H](C)CN([C@H](C)CO)C(=O)c2cc(NC(=O)NC3CCCCC3)ccc2O1`, the inhibition was 8.64% (inactive).
Consider `CO[C@H]1CN(C)C(=O)c2ccc(NC(=O)c3ccno3)cc2OC[C@@H](C)N(S(C)(=O)=O)C[C@H]1C`, for which the inhibition was -22.4% (inactive).
`CC(C)NC(=O)Nc1ccc2c(c1)C(=O)N([C@@H](C)CO)C[C@@H](C)[C@H](CN(C)Cc1ccc(Cl)c(Cl)c1)OCCCC[C@H](C)O2`: the inhibition was 38% (inactive).
With `COCC(=O)Nc1ccc2c(c1)OC[C@H](C)N(C(=O)c1cnccn1)C[C@@H](C)[C@H](OC)CN(C)C2=O`, the inhibition is -7.83% (inactive).
For `CO[C@H]1CN(C)C(=O)c2ccc(NC(=O)Nc3c(C)noc3C)cc2OC[C@@H](C)NC[C@H]1C`, the inhibition was -5.2% (inactive).
With `Cc1oc2c(c1C(=O)N1CCOCC1)C(=O)c1ccccc1C2=O`, the inhibition is 83.3% (active).
As to `O=C(c1cccnc1)N1CC[C@H]2[C@H](CO)Nc3ccc(-c4ccc(F)cc4)cc3[C@H]21`, the inhibition was 1.77% (inactive).
Under `CC(C)Cc1nnc(NC(=O)CCNC(=O)c2ccccc2Cl)s1` stands -15.6% (inactive).
Under `Cc1noc(C)c1S(=O)(=O)Nc1ccc2c(c1)C(=O)N([C@@H](C)CO)C[C@@H](C)[C@@H](CN(C)Cc1ccccc1)OCCCC[C@H](C)O2` stands 27.1% (inactive); under `CC(C)NC(=O)N(C)C[C@@H]1Oc2ccc(N(C)C)cc2CC(=O)N([C@H](C)CO)C[C@@H]1C`, -4.65% (inactive).
Take `O=C(c1ccncc1)N1CCCCN2[C@H](CO)[C@@H](c3ccc(C#Cc4ccccn4)cc3)[C@H]2C1`: the inhibition was 5.08% (inactive).
Consider `CNC[C@@H]1Oc2cc(C#CC3(O)CCCC3)ccc2S(=O)(=O)N([C@@H](C)CO)C[C@H]1C`, for which the inhibition was 9.72% (inactive).
As for `COc1ccc2[nH]c3c(C)c4cc[n+](C)cc4c(C)c3c2c1`, the inhibition is 70.3% (active).
For the molecule `C[C@@H]1CCCCO[C@H](CN(C)Cc2ccncc2)[C@H](C)CN([C@H](C)CO)C(=O)c2cc(NC(=O)Nc3ccccc3)ccc2O1`, the inhibition was 18.7% (inactive).
As to `O=C(NS(=O)(=O)c1cccs1)[C@H]1O[C@@H](n2ccc(=O)[nH]c2=O)[C@H](O)[C@@H]1O`, the inhibition is -7.69% (inactive).
Turning to `CN1CCN(c2ccc(NC(=O)c3ccc4c(c3)[nH]c(=O)n4Cc3ccc(F)cc3)cc2)CC1`, the inhibition was 1.33% (inactive).
With `Cc1cc(=O)c2ccc(NC(=O)c3ccccc3)cc2[nH]1`, the inhibition is -7.38% (inactive).
With `C[C@@H]1CCCCO[C@@H](CN(C)S(=O)(=O)c2cn(C)cn2)[C@H](C)CN([C@H](C)CO)C(=O)c2cc(NS(=O)(=O)c3ccc(Cl)cc3)ccc2O1` the figure was 4.97% (inactive); with `CCOc1c(Nc2cccc(Cl)c2)c(=O)c1=O`, -11.1% (inactive).
Under `CCCN1C[C@@H](C)[C@@H](OC)CN(C)C(=O)c2cc(NC(=O)Nc3cccc(F)c3)ccc2OC[C@@H]1C` stands 13.5% (inactive); under `Cc1ccc(S(=O)(=O)Nc2ccc3c(c2)CC(=O)N([C@H](C)CO)C[C@@H](C)[C@H](CN(C)Cc2ccc(C(F)(F)F)cc2)O3)cc1`, 70.8% (active).
With `CN(C)C(=O)c1cccc(-c2cnc3c(NC=O)cc(-c4ccc(F)cc4)cn23)c1` the figure was 33.9% (inactive).
As to `C[C@H](CO)N1C[C@H](C)[C@@H](CN(C)Cc2ccc3c(c2)OCO3)OCCCC[C@H](C)Oc2ccc(NC(=O)Nc3ccc(C(F)(F)F)cc3)cc2C1=O`, the inhibition is 36.6% (inactive).
As for `COc1ccccc1C#Cc1ccc2c(c1)O[C@@H](CN(C)Cc1cncnc1)[C@H](C)CN([C@@H](C)CO)S2(=O)=O`, the inhibition was 74.3% (active).
Consider `C[C@H](CO)N1C[C@H](C)[C@H](CN(C)C(=O)Nc2ccc3c(c2)OCO3)Oc2ccc(NS(=O)(=O)c3ccc(Cl)cc3)cc2CC1=O`, for which the inhibition was -20.9% (inactive).
Regarding `Cn1cnc(CCNC(=O)[C@H]2[C@H](CO)[C@H]3Cn4c(cccc4=O)[C@H]3N2C(=O)Nc2ccccc2)c1`, the inhibition is -6.72% (inactive).
